Screening data (PubChem BioAssay)
Mcl-1 Bim block = disrupts Bim peptide binding to human Mcl-1; inhibition, % at 10 µM; hit rate 0.1% among 190,000; Q07820; Bead-based flow cytometry, Bim peptide-Mcl-1 binding; in the data active means inhibition above about 40%;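 further: 0% = no compound tracer wells and 100% = peptide blocker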
Target sequence (Q07820 whole entry, looked up): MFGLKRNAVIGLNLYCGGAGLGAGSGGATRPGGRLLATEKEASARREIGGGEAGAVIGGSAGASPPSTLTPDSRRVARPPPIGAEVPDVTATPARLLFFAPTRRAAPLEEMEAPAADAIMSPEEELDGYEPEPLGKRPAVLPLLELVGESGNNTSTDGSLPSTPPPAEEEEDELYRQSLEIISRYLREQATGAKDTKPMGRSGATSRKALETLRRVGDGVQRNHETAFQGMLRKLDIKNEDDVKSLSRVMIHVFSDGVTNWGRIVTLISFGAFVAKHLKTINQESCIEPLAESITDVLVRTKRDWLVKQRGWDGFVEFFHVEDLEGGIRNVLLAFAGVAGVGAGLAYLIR
Mcl1-Bid inh = Mcl-1/Bid interaction inhibition; Q07820; inhibition, % at 21.7 µM; hit rate 0.97% among 220,000; TR-FRET Mcl-1/Bid-Dy647 peptide binding, 1536-well; AID 1021;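 active means compounds that cut the binding signal by more than half at the single screening dose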;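 further: His-tagged Mcl-1 with europium anti-His antibody binding Bid BH3 peptide; 0% = Mcl-1 plus peptide wells and 100% = peptide-only wells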
MCL1 BIM primary = inhibitors of human MCL1 binding to BIM-BH3 peptide; Q07820; GST-MCL1 / FITC-Bim-BH3 fluorescence polarization; inhibition, % at 10.9 µM; hit rate 0.68% among 320,000;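 active means inhibition above the mean inhibition of all tested compounds plus 3 SD, set per campaign, cut at about 40% in these data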;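 further: 0% = DMSO wells and 100% = unlabeled Bim-BH3 peptide control; higher means more loss of mP so more displacement of Bim peptide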
Mcl1-Noxa inh = Mcl-1/Noxa interaction inhibition | Q07820 | TR-FRET Mcl-1/Noxa peptide binding, 2 h | inhibition, % at 21.7 µM | hit rate 1.5% among 220,000 | AID 1022;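 active means compounds that cut the protein-peptide binding signal by more than 50% relative to plate controls in a single-dose test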;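 further: His-tagged Mcl-1 with rhodamine Noxa BH3 peptide and terbium anti-His antibody; 0% = Mcl-1 plus Noxa peptide wells and 100% = peptide-only wells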
* marks the source's active call; other numbers are inactive results; / = no result shown. Sampled rows, rich in hits. Any-hit rate of the full collection: about 2%.

SMILES	Mcl-1 Bim block	Mcl1-Bid inh	MCL1 BIM primary	Mcl1-Noxa inh
CC(C)OC(=O)c1cc(=O)[nH]c2ccccc12	2	7	3	12
Nc1nn2cc(-c3ccc(Br)cc3)nc2c2ccccc12	/	9	2	17
CCn1c(C)cc(/C=C2\NC(=O)N(Cc3ccc(Cl)cc3)C2=O)c1C	0	90*	8	83*
O=C(Nc1ccc(N2CCOCC2)cc1)Nc1ccc2nsnc2c1	4	-50	4	61*
CCOC(=O)/C=C(\C)Sc1cc(O)c2ccccc2c1O	/	-10	/	88*
Cc1csc(SCC(=O)Nc2cc([N+](=O)[O-])ccc2F)n1	/	/	-2	/
CS(=O)(=O)c1ccc(C(=O)Nc2ccc(N3CCCC3)cc2)c(Cl)c1	-1	-32	2	67*
Cc1nc(COC(=O)c2cc(O)c3ccccc3c2O)cs1	0	94*	/	104*
CC1=C(c2ccccc2)[N+](=O)C2(CCCC2)N1[O-]	1	-3	-7	4
CCOc1cc(/C=N/NC(=O)c2ccc(-c3csc(Nc4ccc(C)cc4)n3)cc2)ccc1OCC(=O)O	1	-2	/	86*
NC(=O)N/N=C/c1coc2ccc3ccccc3c2c1=O	/	2	6	12
Cc1cc(=O)oc2cc(OCC(=O)OCC(=O)N3CCC(C)CC3)ccc12	-1	-11	-4	9
Cc1ccc(C2=NN=C(NC(=O)C(F)(F)F)SC2)cc1	-2	-39	/	19
C=CCC(C(=O)Oc1c(C(C)(C)C)cc(C)cc1C(C)(C)C)c1ccccc1 (stereo unspecified)	/	/	-5	/
CCOc1cnn(Cc2ccccc2)c(=O)c1SCc1ccccc1	-3	-25	0	70*
O=C(NC(=S)NCc1cccnc1)c1ccc([N+](=O)[O-])cc1	-2	71*	10	3
O=C1c2c(O)cc(O)cc2O[C@@]12c1c(cc(O)c3c1O[C@H](c1ccc(O)cc1)[C@@H](O)C3)O[C@@H]2c1ccc(O)cc1	-2	7	14	66*
Cc1c2cnn(CC(=O)N3CCOCC3)c(=O)c2c(C)n1Cc1ccccc1F	/	/	3	/
COc1ccc2nc3ccccc3nc2c1N	/	-86	11	55*
COc1cccc(C(=O)N2CCN(Cc3ccccc3C(F)(F)F)CC2)c1	-1	62*	5	30
CC(=O)Nc1c2c3c(cccc3n(C)c1=O)C(=O)c1ccccc1-2	0	-15	50*	10
O=C(Nc1nnc(-c2ccco2)s1)C1CC1	-4	77*	9	7
O=C(N/N=C/c1ccco1)c1cccc(N2Cc3ccccc3C2)c1	0	-7	20	75*
O=C(OCC(=O)N1CCCC1=O)C1COc2ccccc2O1 (stereo unspecified)	0	-3	1	58*
COc1cccc(CN2CCN(Cc3cc(OC)c(OC)cc3OC)CC2)c1	/	/	5	/
SMILES	Mcl-1 Bim block	Mcl1-Bid inh	MCL1 BIM primary	Mcl1-Noxa inh
C=CCOCCN(CC)CC	/	-7	/	13
COc1cc(/C=N/NC(=O)c2cccnc2)ccc1OC(=O)c1ccc([N+](=O)[O-])cc1	1	34	-1	58*
COc1ccc(/C=N/Nc2nc(-c3cccnc3)nc3ccccc23)c(OC)c1	/	54*	-4	35
CC(=O)c1ccc(N2CCN(C(=O)c3ccc4c(c3)OCO4)CC2)cc1	/	/	-4	/
COc1ccc(NC(=O)CCC(=O)c2cccs2)cc1Cl	/	/	3	/
CN(C)S(=O)(=O)n1cc(/C=C(\NC(=O)c2ccccc2Cl)C(=O)N2CCCC2)c2ccccc21	/	/	-2	/
NC(=S)NC(c1ccccc1)c1ccncc1 (stereo unspecified)	/	/	4	/
N=c1oc2cc(O)ccc2cc1C(=O)Nc1nc2ccccc2s1	0	72*	-24	100*
CCCCc1c(C)nc2c(OC)cccc2c1SCCC(=O)O	0	6	8	52*
Cc1cc(C)n(CCCNC(=O)C(C)(C)Oc2ccc(Cl)cc2)n1	/	/	0	/
COc1ccc(CCNc2nc(-c3ccncc3)cs2)cc1OC	/	-11	-1	0
Cc1n[nH]c(=S)n(NC(=O)/C=C/C(=O)Nn2c(=S)[nH]nc(C)c2=O)c1=O	-3	-43	/	87*
